# Results published in the supplement of paper PMC6555819.
# Tested on: VDR:RXRa (NR concentration 270 nM, RXRa partner concentration 90 nM)
# Test: PBM binding z-score (relative to random genomic background probes); higher = stronger binding; sequences stand for … in GC…GCGATTGACAGCGTAGAATGAAGG
# Method: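 Protein-binding microarray (Agilent 4x180K custom design, double-stranded 60-nt probes: 5' GC cap, 34-nt variable region, 24-nt constant primer region; full probe sequence given). Purified or IVT nuclear receptor:RXRα heterodimers (3:1 NR:RXRα, mostly 270:90 nM) or homodimers were incubated for 1 h in PBS with 2% milk and no ligand, then detected with Alexa488 antibodies. Fluorescence from o1-orientation probes (~5 replicates averaged) was converted to z-scores against 500 random hg19 background probes. Variable regions are seed direct-repeat (DR0–DR5) sites, all their single-nucleotide variants and half-site ablations.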
row,Sequence,PBM binding z-score
1,TAGCCTAGGTCATGCGGCCCAGTATAGTGTCGGC,1.77
2,CAAACTAGGTCACCGAAAGGTCAAAGTCCGCATG,6.46
3,CCTTACGGGTCACGAGGTTGTAGCACGACGAGCG,5.26
4,CGTTCAAGGTCAAAGGTCAGTGAAGAGATGACGG,6.9
5,TCTGCTAGGTCAACGTTGGTCAGCTAATCTGCTA,1.46
6,CGAACAAGGTCATTGACAGGACAGTGAATAGTAA,4.88
7,TAGCCTAGGTCATGCGGGCCAATATAGTGTCGGC,3.64
8,CGTCCAAGGTCATATGAGGTCAGTGAAGACAGAT,7.19
9,AGTCAAAGTTCAGGACGACGTAACGTAAAGCACG,2.18
10,TCTTGTAGATCAATAGAAGTTAAGAAAGTGCGCT,0.744
11,GCTAGTTGGTCAGTAAAATGTCACACACCGGTCG,-0.0389
12,CTATGTAGGTTAAGGGAGTCATTCAGTTTGAAAG,1.94
13,CAGCATAGGTCAGGGCCAGTATAGGAGGAACGTT,1.4
14,CAAACTAGGTCACAAAAGGTCAAAGTCGAATGAC,6.51
15,GCTTACAGGTCAAAGGTTATAGCATGAATAGAAT,5.51
16,ATCGAAAGGTCTAAGGTGAGTATACCCACCCGAA,0.393
17,CTCGAAAGGTCGTGCTCAGATGAGTATACCAAAC,3.09
18,ACTTACGGCTCAACGAGGTTATAGCACGCGTATA,1.53
19,CGTCAAAGGTCAACTAAGGTAACGTAAAGCACGC,6.2
20,CCGAATAGGTTACGAGGGGGCATTCAGTGCGAAT,5.89

row,Sequence,PBM binding z-score
1,TCTTGTAGGTCAATAGAGGTTAAGAAAGTGCGCT,4.85
2,CCGAGAAGGTTACGAGGGGGCATTCAGTGCGAAT,6.24
3,CCTACTGGGCCATTCAGAGGTCAATGATCATATG,3.4
4,CAAACTAGTTCAAGAGGTCAAAGTCCGCTTCCCG,5.54
5,ATATGTAGGATAGCTGGGGTCATTCAGACTAGGC,4.86
6,TTACCAAGGTGAACGGTCGTTGATGCACGCCTTG,0.0102
7,GCTTACGGGTCCAAGGTTATAGCATGAATAGAAT,1.26
8,AGAATGAGGTTACCAAAGGTCAGGGAAACGCTTG,5.67
9,CGAACTAGGTCAAGGCCAGTGAATCTCCGCACGC,1.31
10,AATACGGGGTCACTAGGCCAGAGTAGGTACGAAT,6.16
11,CGTCCAAAGTCAAAGGTCAGTGAAGAGATGACGG,3.16
12,AGTCAAAGTTGAGGACGAGGTAACGTAAAGCACG,0.263
13,CGTCCGAGGTCAAGGTCAGTGAAAGAGACTCGAA,5.48
14,TCTCGGAGGACACTAAAGGTCAGAGCTCGACATC,3.2
15,CCTACTGGGCCTAAGGTCATTGATTCCAATGCTC,3.34
16,CATACAGGGTCGGCTAGGCCAGAGTAGGGACGGC,0.863
17,CAAACTAGGTCACAGTGGTCAAAGTCCGTGCGTA,4.36
18,CGTCAAAGGTCAGCAGGTCAGTGAAAGCGACGTG,5.16
19,CGAACTAGGTCTAAGGACAGTGAAAGGCGACGTA,-0.556
20,CCTACTGGGCCACTAAAGGTCATTGATTCAGTGA,4.05
